Measurements reported in the supplement of paper PMC11732987, “Enantioselective OTUD7B fragment discovery through chemoproteomics screening and high-throughput optimisation” (Communications Chemistry, 2025).

Legend:
Experiment in all cases: log2 ratio of Biotin-Ahx-Ub-VS probe labelling (fragment/DMSO); higher = less target engagement (more negative = stronger competition), active = hit call of the paper (q ≤ 0.05, log2 ratio ≤ -1)
Details in all cases: compound concentration: 200 uM; treatment time: 3 h
UniProt O00507 = target: UniProt O00507
In short: (§1)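 HEK293T lysate (495 µg per sample, in Tris/CHAPS/IGEPAL buffer with protease inhibitors) was exposed in triplicate for 3 h to fragment at 200 µM or to vehicle, then to Biotin-Ahx-Ub-VS at 0.5 µM final for 1 h. Labelled DUBs were enriched on NeutrAvidin, digested with LysC and trypsin, and analysed by diaPASEF LC-MS/MS. Spectronaut label-free quantities were normalised to the global median, and values are average log2 ratios of fragment over vehicle from an unpaired t-test. Only proteins with ≥2 unique peptides were used.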

UniProt P51784 = target: UniProt P51784
In short: as §1

UniProt Q5T2D3 = target: T1, UniProt Q5T2D3
T1 sequence (whole entry): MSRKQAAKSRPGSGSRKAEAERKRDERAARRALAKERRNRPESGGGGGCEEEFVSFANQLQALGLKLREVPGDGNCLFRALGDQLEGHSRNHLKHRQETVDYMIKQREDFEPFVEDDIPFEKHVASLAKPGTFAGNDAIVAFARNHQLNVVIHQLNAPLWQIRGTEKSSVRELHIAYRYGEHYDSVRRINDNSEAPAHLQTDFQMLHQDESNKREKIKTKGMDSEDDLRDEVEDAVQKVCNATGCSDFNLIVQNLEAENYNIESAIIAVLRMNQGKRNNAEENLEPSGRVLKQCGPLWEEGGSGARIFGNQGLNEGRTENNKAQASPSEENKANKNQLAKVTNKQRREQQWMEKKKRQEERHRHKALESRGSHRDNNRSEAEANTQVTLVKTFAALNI
In short: as §1

UniProt Q8TE49 = target: T2, UniProt Q8TE49
T2 sequence (whole entry): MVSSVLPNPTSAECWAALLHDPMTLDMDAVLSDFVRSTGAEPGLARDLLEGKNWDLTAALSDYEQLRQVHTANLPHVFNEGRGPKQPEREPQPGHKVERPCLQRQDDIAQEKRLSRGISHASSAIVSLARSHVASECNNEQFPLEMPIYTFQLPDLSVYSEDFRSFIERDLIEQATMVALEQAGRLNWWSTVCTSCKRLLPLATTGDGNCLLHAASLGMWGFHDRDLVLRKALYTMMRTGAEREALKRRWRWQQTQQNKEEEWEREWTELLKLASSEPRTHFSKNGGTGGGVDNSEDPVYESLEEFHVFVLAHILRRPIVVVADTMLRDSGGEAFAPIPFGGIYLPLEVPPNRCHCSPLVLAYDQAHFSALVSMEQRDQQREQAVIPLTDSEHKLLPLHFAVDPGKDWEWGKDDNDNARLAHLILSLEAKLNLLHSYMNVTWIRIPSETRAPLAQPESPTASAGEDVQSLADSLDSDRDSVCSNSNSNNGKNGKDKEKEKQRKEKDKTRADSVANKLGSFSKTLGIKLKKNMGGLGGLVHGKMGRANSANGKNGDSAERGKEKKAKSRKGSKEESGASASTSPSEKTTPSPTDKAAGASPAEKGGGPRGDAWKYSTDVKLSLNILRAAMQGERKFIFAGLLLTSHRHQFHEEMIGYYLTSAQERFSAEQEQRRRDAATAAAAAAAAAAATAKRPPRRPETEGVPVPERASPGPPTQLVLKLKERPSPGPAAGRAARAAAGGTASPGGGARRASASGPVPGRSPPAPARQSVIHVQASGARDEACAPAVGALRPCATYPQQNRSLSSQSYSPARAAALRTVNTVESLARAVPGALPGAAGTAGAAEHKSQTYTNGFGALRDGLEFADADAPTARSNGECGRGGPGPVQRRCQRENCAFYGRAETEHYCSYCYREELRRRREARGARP
In short: as §1

UniProt Q9P2H5 = target: T3, UniProt Q9P2H5
T3 sequence (whole entry): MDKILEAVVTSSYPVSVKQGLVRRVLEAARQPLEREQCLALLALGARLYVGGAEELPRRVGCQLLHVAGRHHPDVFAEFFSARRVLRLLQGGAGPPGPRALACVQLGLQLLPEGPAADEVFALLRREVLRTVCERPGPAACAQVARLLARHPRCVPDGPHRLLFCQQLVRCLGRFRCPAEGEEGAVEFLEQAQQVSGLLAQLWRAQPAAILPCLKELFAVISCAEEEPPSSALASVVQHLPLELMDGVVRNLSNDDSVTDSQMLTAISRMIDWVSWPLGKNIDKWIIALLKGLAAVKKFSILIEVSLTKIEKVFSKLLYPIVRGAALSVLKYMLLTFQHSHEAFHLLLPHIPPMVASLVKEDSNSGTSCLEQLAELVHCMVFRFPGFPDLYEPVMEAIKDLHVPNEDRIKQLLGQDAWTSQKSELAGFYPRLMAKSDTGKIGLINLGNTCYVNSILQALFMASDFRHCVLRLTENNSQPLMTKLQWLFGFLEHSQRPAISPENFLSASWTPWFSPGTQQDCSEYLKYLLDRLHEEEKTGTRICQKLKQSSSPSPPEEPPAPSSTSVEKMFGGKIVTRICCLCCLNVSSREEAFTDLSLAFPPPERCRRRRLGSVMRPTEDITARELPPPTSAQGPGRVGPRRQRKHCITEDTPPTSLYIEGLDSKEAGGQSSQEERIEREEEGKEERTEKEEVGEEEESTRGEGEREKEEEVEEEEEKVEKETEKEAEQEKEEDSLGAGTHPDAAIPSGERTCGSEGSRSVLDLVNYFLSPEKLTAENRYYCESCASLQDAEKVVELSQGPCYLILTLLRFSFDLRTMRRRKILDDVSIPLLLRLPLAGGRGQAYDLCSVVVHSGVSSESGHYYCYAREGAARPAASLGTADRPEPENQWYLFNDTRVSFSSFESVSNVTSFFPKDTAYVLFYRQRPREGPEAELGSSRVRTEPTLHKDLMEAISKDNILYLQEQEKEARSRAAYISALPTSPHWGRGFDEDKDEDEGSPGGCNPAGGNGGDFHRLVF
In short: as §1

UniProt Q9UGI0 = target: T4, UniProt Q9UGI0
T4 sequence (whole entry): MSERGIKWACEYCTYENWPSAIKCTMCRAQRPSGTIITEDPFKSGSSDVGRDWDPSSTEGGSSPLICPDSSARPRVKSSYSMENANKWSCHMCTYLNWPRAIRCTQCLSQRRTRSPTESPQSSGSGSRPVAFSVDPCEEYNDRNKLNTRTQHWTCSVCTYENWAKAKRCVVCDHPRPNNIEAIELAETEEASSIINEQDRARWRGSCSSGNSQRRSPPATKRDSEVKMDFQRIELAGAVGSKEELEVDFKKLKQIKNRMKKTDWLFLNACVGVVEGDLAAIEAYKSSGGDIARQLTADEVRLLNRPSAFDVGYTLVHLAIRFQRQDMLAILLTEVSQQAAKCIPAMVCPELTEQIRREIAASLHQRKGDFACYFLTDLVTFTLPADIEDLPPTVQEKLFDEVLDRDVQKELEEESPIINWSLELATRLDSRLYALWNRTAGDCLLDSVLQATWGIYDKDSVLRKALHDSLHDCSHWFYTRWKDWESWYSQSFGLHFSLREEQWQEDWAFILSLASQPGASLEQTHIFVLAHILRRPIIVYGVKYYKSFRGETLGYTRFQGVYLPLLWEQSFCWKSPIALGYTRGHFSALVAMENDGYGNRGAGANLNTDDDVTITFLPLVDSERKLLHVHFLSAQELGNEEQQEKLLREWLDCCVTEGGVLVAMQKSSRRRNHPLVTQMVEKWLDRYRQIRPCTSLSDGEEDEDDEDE
In short: as §1

YOD1 = target: T5, YOD1 (UniProt Q5VVQ6)
T5 sequence (whole entry): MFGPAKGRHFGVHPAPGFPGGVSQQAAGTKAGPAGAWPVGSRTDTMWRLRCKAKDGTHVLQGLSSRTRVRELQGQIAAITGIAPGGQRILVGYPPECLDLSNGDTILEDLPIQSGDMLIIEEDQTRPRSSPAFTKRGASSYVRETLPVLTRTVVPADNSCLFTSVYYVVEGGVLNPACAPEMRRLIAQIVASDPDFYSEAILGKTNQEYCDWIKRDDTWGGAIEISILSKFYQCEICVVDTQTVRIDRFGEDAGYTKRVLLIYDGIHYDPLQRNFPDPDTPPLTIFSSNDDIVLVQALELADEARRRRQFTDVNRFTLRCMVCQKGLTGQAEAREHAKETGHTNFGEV
In short: as §1

Measured: log2 ratio of Biotin-Ahx-Ub-VS probe labelling

UniProt P51784, sequence (P51784 whole entry): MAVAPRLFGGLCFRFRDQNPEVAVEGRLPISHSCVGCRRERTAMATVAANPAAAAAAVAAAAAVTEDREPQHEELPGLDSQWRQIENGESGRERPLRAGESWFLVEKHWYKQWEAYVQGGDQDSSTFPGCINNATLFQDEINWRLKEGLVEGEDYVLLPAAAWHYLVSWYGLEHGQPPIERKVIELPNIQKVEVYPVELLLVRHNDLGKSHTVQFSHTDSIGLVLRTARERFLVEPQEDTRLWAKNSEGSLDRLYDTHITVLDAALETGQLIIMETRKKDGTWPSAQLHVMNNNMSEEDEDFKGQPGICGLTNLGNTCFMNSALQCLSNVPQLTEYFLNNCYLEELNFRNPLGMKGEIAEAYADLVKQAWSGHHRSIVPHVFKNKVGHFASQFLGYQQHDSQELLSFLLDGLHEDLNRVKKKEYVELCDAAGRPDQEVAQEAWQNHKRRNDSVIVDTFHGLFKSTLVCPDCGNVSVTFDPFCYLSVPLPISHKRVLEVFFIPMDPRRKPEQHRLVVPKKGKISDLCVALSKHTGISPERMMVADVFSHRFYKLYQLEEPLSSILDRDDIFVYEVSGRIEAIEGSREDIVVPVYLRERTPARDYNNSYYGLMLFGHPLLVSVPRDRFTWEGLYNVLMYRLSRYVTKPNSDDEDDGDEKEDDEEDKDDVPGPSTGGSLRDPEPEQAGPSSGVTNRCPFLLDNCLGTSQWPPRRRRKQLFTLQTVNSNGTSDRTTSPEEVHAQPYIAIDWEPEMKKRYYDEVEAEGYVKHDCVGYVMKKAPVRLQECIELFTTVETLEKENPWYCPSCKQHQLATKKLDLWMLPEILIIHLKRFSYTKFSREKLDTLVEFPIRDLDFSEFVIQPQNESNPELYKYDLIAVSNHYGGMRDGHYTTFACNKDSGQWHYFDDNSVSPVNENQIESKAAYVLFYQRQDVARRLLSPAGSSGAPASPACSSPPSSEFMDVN
UniProt O00507, sequence (O00507 whole entry, the tested form may be a part): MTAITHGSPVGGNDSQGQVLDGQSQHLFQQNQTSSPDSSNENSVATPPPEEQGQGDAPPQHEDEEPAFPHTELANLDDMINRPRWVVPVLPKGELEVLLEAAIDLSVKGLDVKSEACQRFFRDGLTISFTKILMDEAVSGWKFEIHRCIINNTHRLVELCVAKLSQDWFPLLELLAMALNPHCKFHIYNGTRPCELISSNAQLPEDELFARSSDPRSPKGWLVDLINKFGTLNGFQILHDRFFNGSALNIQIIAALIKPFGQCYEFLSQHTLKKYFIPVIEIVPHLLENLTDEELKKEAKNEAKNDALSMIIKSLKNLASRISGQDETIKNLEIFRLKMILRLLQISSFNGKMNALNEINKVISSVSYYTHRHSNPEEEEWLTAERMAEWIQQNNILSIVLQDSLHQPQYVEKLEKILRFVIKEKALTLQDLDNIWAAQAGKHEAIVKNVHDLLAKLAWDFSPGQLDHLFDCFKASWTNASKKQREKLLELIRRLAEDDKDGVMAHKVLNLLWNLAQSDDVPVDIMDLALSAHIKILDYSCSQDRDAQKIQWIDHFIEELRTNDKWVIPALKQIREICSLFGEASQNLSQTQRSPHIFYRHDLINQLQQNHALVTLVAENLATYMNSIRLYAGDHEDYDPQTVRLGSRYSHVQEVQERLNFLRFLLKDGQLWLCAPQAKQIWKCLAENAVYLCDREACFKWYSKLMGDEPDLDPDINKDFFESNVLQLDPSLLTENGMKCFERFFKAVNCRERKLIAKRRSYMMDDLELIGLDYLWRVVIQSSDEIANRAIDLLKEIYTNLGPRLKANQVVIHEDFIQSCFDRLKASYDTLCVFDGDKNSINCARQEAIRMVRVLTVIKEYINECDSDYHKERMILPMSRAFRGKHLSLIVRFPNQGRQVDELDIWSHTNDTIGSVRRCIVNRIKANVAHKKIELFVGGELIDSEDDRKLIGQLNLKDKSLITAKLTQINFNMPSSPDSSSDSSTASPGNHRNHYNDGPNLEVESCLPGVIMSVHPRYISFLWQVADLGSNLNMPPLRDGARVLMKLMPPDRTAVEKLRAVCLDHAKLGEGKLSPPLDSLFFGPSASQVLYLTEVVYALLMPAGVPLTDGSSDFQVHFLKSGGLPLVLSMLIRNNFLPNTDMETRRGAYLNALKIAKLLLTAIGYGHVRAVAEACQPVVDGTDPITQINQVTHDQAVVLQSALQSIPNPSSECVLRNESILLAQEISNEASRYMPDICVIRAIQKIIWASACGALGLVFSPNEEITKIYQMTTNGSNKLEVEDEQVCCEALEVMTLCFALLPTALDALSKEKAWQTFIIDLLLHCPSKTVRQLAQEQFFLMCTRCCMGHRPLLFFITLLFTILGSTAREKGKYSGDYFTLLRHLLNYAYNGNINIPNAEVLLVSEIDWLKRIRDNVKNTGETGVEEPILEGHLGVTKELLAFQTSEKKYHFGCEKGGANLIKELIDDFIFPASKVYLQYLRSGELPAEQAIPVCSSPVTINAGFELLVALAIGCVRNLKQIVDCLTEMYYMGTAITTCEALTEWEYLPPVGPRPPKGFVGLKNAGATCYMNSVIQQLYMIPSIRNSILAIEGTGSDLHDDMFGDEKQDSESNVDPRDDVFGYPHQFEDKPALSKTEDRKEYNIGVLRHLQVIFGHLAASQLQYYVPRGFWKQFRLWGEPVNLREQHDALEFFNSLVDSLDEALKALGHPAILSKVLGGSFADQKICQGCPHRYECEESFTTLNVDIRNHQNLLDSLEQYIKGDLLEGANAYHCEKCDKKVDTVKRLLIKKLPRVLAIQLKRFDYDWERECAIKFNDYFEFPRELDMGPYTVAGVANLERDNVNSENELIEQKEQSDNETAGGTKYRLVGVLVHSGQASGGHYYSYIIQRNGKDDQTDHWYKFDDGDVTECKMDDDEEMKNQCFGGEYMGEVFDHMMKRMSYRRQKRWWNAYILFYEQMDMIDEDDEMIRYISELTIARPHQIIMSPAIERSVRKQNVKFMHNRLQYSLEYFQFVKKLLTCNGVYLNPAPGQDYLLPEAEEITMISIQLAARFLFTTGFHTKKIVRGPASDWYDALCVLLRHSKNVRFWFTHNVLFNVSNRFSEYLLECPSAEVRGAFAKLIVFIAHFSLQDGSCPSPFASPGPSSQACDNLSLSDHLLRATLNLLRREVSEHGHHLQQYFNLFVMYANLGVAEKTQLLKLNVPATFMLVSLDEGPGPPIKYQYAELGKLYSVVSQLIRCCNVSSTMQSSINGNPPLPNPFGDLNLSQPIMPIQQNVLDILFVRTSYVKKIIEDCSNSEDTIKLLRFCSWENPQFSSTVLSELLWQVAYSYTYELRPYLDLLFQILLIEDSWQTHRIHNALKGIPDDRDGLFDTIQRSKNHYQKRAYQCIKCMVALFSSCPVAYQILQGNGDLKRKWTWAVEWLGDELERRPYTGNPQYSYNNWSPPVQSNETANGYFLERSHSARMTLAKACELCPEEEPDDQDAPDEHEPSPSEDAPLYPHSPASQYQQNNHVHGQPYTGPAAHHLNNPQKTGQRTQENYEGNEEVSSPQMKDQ

Cc1cccc(C)c1NC(=O)CCl
inactive: UniProt O00507 -0.138 | UniProt P51784 -0.081 | UniProt Q5T2D3 -0.377 | UniProt Q8TE49 -0.358 | UniProt Q9P2H5 -0.0602 | UniProt Q9UGI0 -0.323 | YOD1 -0.344

CC1CN(c2ccc(NC(=O)CCl)cc2)CC(C)O1 (stereo not drawn)
inactive: UniProt O00507 -0.0662 | UniProt P51784 0.0387 | UniProt Q5T2D3 -0.298 | UniProt Q8TE49 -0.392 | UniProt Q9P2H5 -0.0224 | UniProt Q9UGI0 -0.221 | YOD1 -0.123

O=C(CCl)N[C@H]1CCS(=O)(=O)c2ccccc21
inactive: UniProt O00507 -0.141 | UniProt P51784 -0.134 | UniProt Q5T2D3 -0.0599 | UniProt Q8TE49 -0.609 | UniProt Q9P2H5 -0.0511 | UniProt Q9UGI0 -0.158 | YOD1 0.0852

Cc1ccc(CNC(=O)CCl)nc1C.Cl
inactive: UniProt O00507 -0.661 | UniProt P51784 0.353 | UniProt Q5T2D3 -0.0639 | UniProt Q8TE49 -0.343 | UniProt Q9P2H5 0.102 | UniProt Q9UGI0 -0.161 | YOD1 -0.259

O=C(O)C1Cc2ccccc2CN1C(=O)CCl (stereo not drawn)
inactive: UniProt O00507 -0.298 | UniProt P51784 -0.0646 | UniProt Q5T2D3 -0.268 | UniProt Q8TE49 -0.664 | UniProt Q9P2H5 -0.394 | UniProt Q9UGI0 -0.642 | YOD1 -0.0629

O=C(CCl)Nc1nc(-c2cccs2)cs1
active: UniProt Q9UGI0 -2.34
inactive: UniProt O00507 -0.168 | UniProt P51784 0.104 | UniProt Q5T2D3 -0.239 | UniProt Q8TE49 -0.68 | UniProt Q9P2H5 -0.138 | YOD1 0.237

Cl.O=C(CN1CCN(C(=O)CCl)CC1)Nc1ccc(F)cc1
inactive: UniProt O00507 0.543 | UniProt P51784 0.0839 | UniProt Q5T2D3 -0.013 | UniProt Q8TE49 -0.19 | UniProt Q9P2H5 -0.164 | UniProt Q9UGI0 -0.166 | YOD1 0.204

COCC1C=CCCN1C(=O)CCl (stereo not drawn)
active: UniProt Q9UGI0 -1.01
inactive: UniProt O00507 -0.284 | UniProt P51784 -0.0747 | UniProt Q5T2D3 -0.118 | UniProt Q8TE49 -0.259 | UniProt Q9P2H5 -0.0309 | YOD1 -0.0106

O=C(CCl)N1CCC(S(=O)(=O)c2ccc(F)cc2)CC1
inactive: UniProt O00507 0.0377 | UniProt P51784 -0.0572 | UniProt Q5T2D3 -0.0766 | UniProt Q8TE49 -0.856 | UniProt Q9P2H5 -0.104 | UniProt Q9UGI0 -0.887 | YOD1 0.119
